The structures appear in SMILES notation. The panel holds about 83,000 compounds, 20% with a hit somewhere; the sample as a whole holds those more often.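 Percent growth is the endpoint: 0 to 100 indicates growth inhibition (40 means 60% inhibition), 0 means no net growth, and negative values indicate cell death.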 Active and inactive are the calls of the source. The calls were made as follows: active = growth percent below 10; inactive = the rest.

Results on 34 compounds are retold here after PubChem BioAssay (NCI).

This assay concerns NCI-H23 lung. Briefly: NCI-60 one-dose screen, 48 h (100 = growth as untreated, 0 = no growth, -100 = all killed). To be noted: 10 µM unless noted.
In the case of `Cc1cc2ccccc2c[n+]1CC(=O)c1ccc(-c2ccccc2)cc1`, the growth is 48.6% (inactive).
The result for `COC(=O)c1ccc2c(c1)n(Cc1ccc3ccccc3c1)c[n+]2Cc1ccc2ccccc2c1` reads 34.6% (inactive); that for `Cc1c(Cl)cccc1NC(=O)c1sc2nc3c(cc2c1N)CCCCC3`, 48% (inactive).
For the compound `C=C1C(=O)O[C@H]2[C@H]1CC/C(COC(=O)c1cn(C)c3ccccc13)=C\CC[C@@]1(C)O[C@@H]21`, the growth is 22.5% (inactive).
The result for `Sc1cccc2cccnc12` reads 55.4% (inactive); that for `O=C(CCl)N1CCCc2ccccc21`, 101% (inactive); that for `Cc1cccc(C)c1NC(=O)CN(CC(C)C)CC(O)COc1ccccc1` (centres undefined), 86% (inactive).
With `OCCNc1nc(NCCO)nc(Nc2ccc(C3=NN(c4cc(Cl)cc(Cl)c4)C(c4ccc(Cl)cc4)C3)cc2)n1` (centres undefined), the growth was 29.1% (inactive).
As to `CC(C)(C)c1nn(-c2ccccc2)c2c1COCN2Cc1ccc(Cl)cc1`, the growth was 84.7% (inactive).
With `NS(=O)(=O)c1ccc(N2Cc3cc(Cl)ccc3OC3=C2C(=O)N(CC2CCCCC2)C3=O)cc1` the figure was -36.5% (active); with `C#C[C@@]1(O)[C@@H](CO)O[C@@H](n2cc(-c3ccco3)c3c(N)ncnc32)[C@@H]1O`, 78.6% (inactive).
Turning to `NC(=O)CN1C(=O)c2ccccc2C1=O`, the growth was 98.8% (inactive).
With `CC1CCCN(CCCCCOc2ccc3oc4ccc(Cl)cc4c(=O)c3c2)C1` (centres undefined) the figure was 78.6% (inactive).
The result for `O=c1[nH]c(-c2cccc(F)c2)cc2cc(F)ccc12` reads 45.9% (inactive); that for `O=C(O)COc1ccc2c(=O)c3sc4c(=O)c5ccccc5c(=O)c4c3c(=O)c2c1`, -39.6% (active).
For `CCOC(=O)/C=C1\SC(=Nc2ccc(C#N)cc2)N(CCN2C(=O)/C(=C/C(=O)OCC)SC2=Nc2ccc(C#N)cc2)C1=O`, the growth was 52% (inactive).
With `COC(=O)/C=C1\SC(=Nc2ccc(F)cc2)N(CCc2c[nH]c3ccccc23)C1=O` the figure was 85.3% (inactive); with `CCN1CCN(Cc2ccc(NC(=O)c3cccc(C#Cc4cccc5[nH]nc(N)c45)c3)cc2C(F)(F)F)CC1`, -42.9% (active); with `CC[C@H](Nc1ncnc2nc[nH]c12)c1nc2cccc(CC(=O)c3ccc(C(=O)NO)cc3)c2c(=O)n1-c1ccccc1`, 94.1% (inactive).
The result for `CC(=O)OCC1OC(OC2C(COC(C)=O)OC(OCCC[S-])C(OC(C)=O)C2OC(C)=O)C(OC(C)=O)C(OC(C)=O)C1OC(C)=O.[Au+].c1ccc(CN2[CH-]N(Cc3ccccc3)C(c3ccccc3)=C2c2ccccc2)cc1` (centres undefined) reads 12.1% (inactive); that for `O=S(=O)(O)c1ccc(N=NSc2ccc3ccccc3c2)cc1`, 93.4% (inactive); that for `C[C@H]1[C@H](C)CC[C@]2(C(=O)OCCOCCOCC[P+](c3ccccc3)(c3ccccc3)c3ccccc3)CC[C@]3(C)C(=CC[C@@H]4[C@@]5(C)CC[C@H](OC(=O)C(Cl)Cl)C(C)(C)[C@@H]5CC[C@]43C)[C@H]12`, 5.49% (active).
The result for `O=c1c2ccccc2oc2ccc(OCCCCCN3CCCCCC3)cc12` reads 72% (inactive); that for `Nc1c(C(=O)Nc2ccccn2)sc2nc3c(cc12)C(=O)CCC3`, 46.1% (inactive).
Turning to `COc1ccc(-n2cc(-c3ccc(Cl)c(Cl)c3)[nH]c2=O)cc1OC`, the growth is 94.8% (inactive).
The result for `Cc1ccc(C(=O)/C(=C/c2ccc([N+](=O)[O-])cc2)S(=O)Cc2ccccc2)cc1` (centres undefined) reads 13.6% (inactive); that for `C=CCn1c(CN2CCN(c3cc4c(cc3F)c(=O)c(C(=O)O)cn4C3CC3)CC2)n[nH]c1=S`, 104% (inactive); that for `CC(=O)c1ccc(NC(=O)CSc2nnc(-c3cc(-c4ccc(C)cc4)nc4ccccc34)o2)cc1`, 27.6% (inactive).
As to `Cn1cc(-c2ccc3c(c2)ncn3-c2ccc(CC(=O)Nc3cc(C(C)(C)C)on3)cc2)cn1`, the growth was 30.2% (inactive).
As for `CN(C)[C@@H]1C(=O)C(C(N)=O)=C(O)[C@@]2(O)C(=O)C3=C(O)c4c(O)cc(CN5CCc6ccccc6C5)c(Cl)c4C[C@H]3C[C@@H]12`, the growth is -73.8% (active).
As to `CC(=O)Oc1c2c(nc3c1c1ccccc1n3Cc1ccccc1)-c1ccccc1C2`, the growth is 72% (inactive).
Take `CC(C)(C)c1nc2c(s1)c1nc(N)ncc1c1ccc(NS(=O)(=O)c3c(F)cccc3F)c(F)c12`: the growth is 78.5% (inactive).
Regarding `COc1cc(C(=O)N2CCN(c3ccccc3OC)CC2)c(NC(=O)c2cnccn2)cc1OCc1ccccc1`, the growth was 77.9% (inactive).
Take `c1ccc(-c2cn3ccnc3c(-c3ccc4c(c3)ncn4C3CCCCC3)n2)cc1`: the growth is 103% (inactive).
